From the supplement of paper PMC6555819

Assays:
Experiment in all cases: PBM binding z-score (relative to random genomic background probes); higher = stronger binding; sequences stand for … in GC…GCGATTGACAGCGTAGAATGAAGG
[1] = system: FXR:RXRa (NR concentration 270 nM, RXRa partner concentration 90 nM)
In short: (§1)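 Regression normalization was applied to scanned fluorescence from custom Agilent 4×180K protein-binding microarrays. Before scanning, arrays were incubated 1 h with ligand-free nuclear receptor dimers, and binding was detected with antibodies against each partner (one per run). Binding z-scores use the random background probes as reference.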

[2] = system: LXRa:RXRa (NR concentration 270 nM, RXRa partner concentration 90 nM)
In short: as §1

[3] = system: LXRa homodimer (NR concentration 270 nM)
In short: as §1

[4] = system: LXRb:RXRa (NR concentration 270 nM, RXRa partner concentration 90 nM)
In short: as §1

[5] = system: LXRb homodimer (NR concentration 270 nM)
In short: as §1

[6] = system: PPARa:RXRa (NR concentration 270 nM, RXRa partner concentration 90 nM)
In short: as §1

[7] = system: PPARg:RXRa (NR concentration 180 nM, RXRa partner concentration 90 nM)
In short: as §1

[8] = system: PPARg:RXRa 270nM:90nM, anti-RXR (NR concentration 270 nM, RXRa partner concentration 90 nM)
In short: as §1

[9] = system: PPARg:RXRa 30nM:10nM, anti-RXR (NR concentration 30 nM, RXRa partner concentration 10 nM)
In short: as §1

[10] = system: PPARg:RXRa 90nM:30nM, anti-RXR (NR concentration 90 nM, RXRa partner concentration 30 nM)
In short: as §1

[11] = system: PPARg:RXRa DBDmut IVT, anti-RXR (DBD mutation: RXRa K156A/R161A, NR concentration 270 nM, RXRa partner concentration 90 nM)
In short: as §1

[12] = system: PPARg:RXRa IVT, anti-PPARg (NR concentration 270 nM, RXRa partner concentration 90 nM)
In short: as §1

[13] = system: PPARg DBDmut:RXRa IVT, anti-PPARg (DBD mutation: PPARg1 K132A/R137A, NR concentration 270 nM, RXRa partner concentration 90 nM)
In short: as §1

[14] = system: PPARg DBDmut IVT, anti-PPARg (DBD mutation: PPARg1 K132A/R137A, NR concentration 270 nM)
In short: as §1

[15] = system: PPARg homodimer (NR concentration 180 nM)
In short: as §1

[16] = system: PXR:RXRa (NR concentration 270 nM, RXRa partner concentration 90 nM)
In short: as §1

[17] = system: PXR homodimer (NR concentration 270 nM)
In short: as §1

[18] = system: RARa:RXR (NR concentration 270 nM, RXRa partner concentration 90 nM)
In short: as §1

[19] = system: RARa homodimer (NR concentration 270 nM)
In short: as §1

[20] = system: RARb:RXRa (NR concentration 270 nM, RXRa partner concentration 90 nM)
In short: as §1

Row | Sequence | PBM binding z-score [1] | PBM binding z-score [2] | PBM binding z-score [3] | PBM binding z-score [4] | PBM binding z-score [5] | PBM binding z-score [6] | PBM binding z-score [7] | PBM binding z-score [8] | PBM binding z-score [9] | PBM binding z-score [10] | PBM binding z-score [11] | PBM binding z-score [12] | PBM binding z-score [13] | PBM binding z-score [14] | PBM binding z-score [15] | PBM binding z-score [16] | PBM binding z-score [17] | PBM binding z-score [18] | PBM binding z-score [19] | PBM binding z-score [20]
1 | CCTACTGGGCCATCAGGTCATTTATATCAACGTT | 1.48 | 1.03 | 1.99 | 1.81 | 0.176 | 2.79 | 2.76 | 3.29 | 1.06 | 2.57 | 3.78 | 5.03 | 0.0191 | 0.266 | 1.09 | 1.59 | 0.478 | 2.06 | 0.492 | 1.75
2 | CCAAACAGGTGAGAAGGTAACTCAGCCTCGATTA | -0.19 | -0.0558 | -0.189 | -0.138 | -0.392 | 0.653 | 0.64 | 1.22 | 0.297 | 0.598 | 1.49 | 1.46 | 0.108 | -0.155 | 0.805 | -0.406 | 0.0845 | 0.105 | 0.426 | 0.534
3 | TTACCAAGATGAAAGGTCGTTGATGCACGCCTTG | 1.32 | 1.82 | 0.225 | 1.6 | -0.121 | 3.04 | 3.53 | 5.28 | 3.89 | 5.86 | 0.675 | 1.47 | 0.794 | 0.0757 | 1.13 | 2.08 | 0.245 | 2.24 | 0.444 | 1.55
4 | TAGCCTAGGTCATGGGCCATTATACCACGCGAAC | 4.64 | 3.37 | 0.43 | 2.95 | 0.468 | 4.24 | 4.34 | 4.26 | 1.44 | 2.97 | 1.69 | 3.57 | 0.221 | -0.316 | 1.41 | 1.81 | -0.0788 | 2.65 | -0.113 | 3.98
5 | TCTAGTTGGTCACGGAGGCCACACACGACGGGTA | 0.758 | 0.488 | -0.0408 | -0.0226 | -0.0385 | 1.02 | 1.19 | 1.94 | 3.1 | 2.46 | 2.18 | 2.47 | 0.779 | 0.634 | 0.778 | 0.694 | 0.425 | 0.748 | 0.249 | 2.16
6 | ATCTCTAGGTAGCCAAGTTCAGTGAATGCCGAAC | -0.0679 | -0.0761 | 0.135 | 0.15 | 0.335 | 0.168 | -0.118 | -0.148 | -0.248 | -0.291 | 0.328 | 0.377 | -0.173 | 0.614 | 0.13 | 1.2 | 0.957 | 0.266 | 0.228 | 0.669
7 | ATATGTATGTTAGCTGGGGTCATTCAGACTAGGC | 3.96 | 4.22 | 1.92 | 4.33 | 1.31 | 4.48 | 2.06 | 2.85 | 1.26 | 2.08 | 2.2 | 2.3 | 1.51 | 1.76 | 1.82 | 5.63 | 2.99 | 5.55 | 0.578 | 2.6
8 | TAGCCTAGGTGATGCGGGCCAGTATAGTGTCGGC | -0.724 | -0.891 | -0.841 | -1.2 | -1.39 | -0.486 | -0.087 | -0.902 | -1.01 | -0.934 | -0.174 | 0.433 | -0.831 | -0.995 | -1 | -0.852 | -0.76 | -0.959 | -0.718 | -0.225
9 | AGAACGAGGCCAATGAGTTGATAGCACGGGTGGC | -0.177 | -0.455 | -0.576 | -0.817 | -0.913 | 0.0353 | 0.81 | -0.06 | -0.388 | 0.093 | 1.54 | 0.862 | 0.703 | 0.331 | -0.093 | 0.214 | 0.741 | -0.114 | 0.0259 | 0.946
10 | AATACATGGTCATCGTAGGCCAGAGTACGCACAG | 0.0777 | 0.702 | 0.0647 | -0.141 | -0.0432 | 0.289 | 1.22 | 0.533 | 0.2 | 0.514 | 0.199 | 1.21 | 0.624 | 0.968 | -0.153 | 0.3 | -0.157 | 0.574 | 0.339 | 1.14
11 | CCTCGGAGGACAACAGGAGGTCAGAGCGGCCAGA | 1.36 | 2.25 | 2.24 | 1.42 | -0.43 | 2.09 | 0.411 | 0.182 | -0.715 | -0.31 | 0.0202 | 0.396 | -0.758 | -1.19 | 1.8 | 2.31 | 0.892 | 2.47 | 0.103 | 3
12 | ACTCAGAGGACAAAGGTCAGAGCTACGCCAGTGA | 4.51 | 4.87 | 1.72 | 3.52 | 0.532 | 5.3 | 7.56 | 7.42 | 5.13 | 7.46 | 1.49 | 3.79 | -0.0394 | -0.208 | 3.47 | 4.07 | 0.501 | 5.53 | 1.81 | 4.71
13 | CCTGCTAGGTAAATGGTCAGCTAAAGCAGCTCGC | -0.299 | -0.376 | -0.748 | -0.628 | -0.539 | -0.0599 | 0.476 | 1.64 | 0.189 | 1.31 | 1.07 | 0.489 | -1.23 | -1.53 | 0.311 | -0.268 | -0.537 | -0.118 | -0.6 | 0.261
14 | GCGACTGGGTCAAAGCAGGTTACCATAAGGTTGG | 3.12 | 3.67 | -0.265 | 2.21 | -0.807 | 4.27 | 4.75 | 4.75 | 2.08 | 3.49 | 5.8 | 6.15 | 0.18 | 0.407 | 1.75 | 3.55 | -0.492 | 3.29 | -0.492 | 3.19
15 | CAAACTAGGTCAAAGGTAAAAGTCGAGCCAACCA | 5.4 | 4.12 | 0.676 | 3.51 | 0.646 | 6.67 | 13 | 10.3 | 12.5 | 12.1 | 8.99 | 9.08 | 2.75 | 1.05 | 2.75 | 3.48 | -0.123 | 5.33 | 0.696 | 4.21
16 | TCATATAGGTAAATGCTAGGTGAAAGTACGATCT | 1.24 | 0.992 | 0.296 | 0.731 | 0.0256 | 1.6 | 1.69 | 2.52 | 3.66 | 3.19 | 3.93 | 3.03 | 1.24 | 1.57 | 0.891 | 0.968 | 0.678 | 1.38 | 1.13 | 0.64
17 | CCTGCTAGGTCATGGTCAGCCAATCTACAGTATG | 3.64 | 2.66 | -0.0941 | 1.68 | -0.0584 | 3.49 | 2.75 | 2.89 | 0.768 | 1.98 | 4.43 | 3.74 | 0.352 | 0.0677 | 1.85 | 1.21 | -0.386 | 2.49 | 0.141 | 3.9
18 | TGAATGAGGTTAAAGATGAGGGAACGTGGCGTCG | 2.79 | 2.16 | 0.0267 | 1.29 | 0.831 | 3.65 | 3.77 | 4.65 | 2.44 | 4.35 | 2.54 | 2.8 | 0.619 | 0.196 | 0.933 | 1.49 | 0.214 | 2.17 | 0.368 | 2.1
